Results published in PubChem BioAssay AID651804 (National Center for Advancing Translational Sciences (NCATS), 2012).
In all, about 1,200 compounds went through this assay and about 20 (2%) were called active. Not shown: some 23% with an inconclusive outcome. Calls follow the shape of the dose curve; as a rule, active = well fitted inhibition curve with a large enough effect; inconclusive = small, poorly fitted or top-dose-only effect; inactive = no such curve, though single readings can be large or run the other way. Many of the other results were omitted from the sample, so actives are more common in it than they were.
Potency is read from the fitted curve at half-maximal effect.

What follows are compounds tested against Transcriptional regulator ERG (Homo sapiens) (UniProt P11308) (assay: qHTS for Small Molecule Inhibitors of the ERG Ets/DNA interaction: HTRF assay against cherry picks). Details: His-ERG Ets domain with biotin-DNA; series mostly up to 154 µM; activity change, negative = inhibition: at the top concentration.
Transcriptional regulator ERG (Homo sapiens), sequence (P11308 whole entry, looked up, the tested form may be a part): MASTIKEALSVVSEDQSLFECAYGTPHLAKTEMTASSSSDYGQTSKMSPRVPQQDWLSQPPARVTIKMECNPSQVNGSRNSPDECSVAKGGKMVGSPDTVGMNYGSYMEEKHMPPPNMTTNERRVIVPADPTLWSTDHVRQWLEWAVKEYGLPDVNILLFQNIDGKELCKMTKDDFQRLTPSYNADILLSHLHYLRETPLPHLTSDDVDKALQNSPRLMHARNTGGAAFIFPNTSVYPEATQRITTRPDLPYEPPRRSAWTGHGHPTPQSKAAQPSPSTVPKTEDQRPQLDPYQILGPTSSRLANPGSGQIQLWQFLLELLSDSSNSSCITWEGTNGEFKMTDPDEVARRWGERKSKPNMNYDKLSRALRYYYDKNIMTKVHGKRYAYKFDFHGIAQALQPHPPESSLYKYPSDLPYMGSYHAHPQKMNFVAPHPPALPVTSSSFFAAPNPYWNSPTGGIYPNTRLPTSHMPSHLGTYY
From the text: The Ets family of proteins is a family of ~30 conserved transcription factors defined by the presence of an ~85 amino acid domain referred to as the Ets domain, which mediates sequence-specific DNA binding to a core DNA element GGAA/T.The Ets family member ERG has been linked to several neoplasms. […] More extensive studies of the effects of over-expression of ERG in prostate cells have recently been carried out and have shown that over-expression of ERG results in increased invasion. […] We will carry out a high throughout screen to identify inhibitors of the interaction between ERG and DNA using a fluorescence polarization (FP) assay with a His-tagged ERG Ets domain and fluorescently-labeled DNA probes to develop small molecule inhibitors of this interaction as probes to test this hypothesis and lay the groundwork for the development of targeted therapies against ERG. This is the counterscreen against the cherry picks. NIH Molecular Libraries Probe Production Network [MLPCN] NIH Chemical Genomics Center [NCGC] Grant: NS066464 PI Name: John Bushweller, University of Virgina
2 ul of protein solution (200 nM ERG domain in 300mM KCl, 50mM Tris-HCl, 1mM EDTA, 1mM DTT, pH 7.5); 20 nl Control plate and compound library plate; 2 ul of 200 nM biotin-DNA; incubate for 10 min at RT; 1 ul of anti-His antibody conjugated to the long-life fluorescent cryptate donner […] (5ng/ul) and streptavidin conjugated to the acceptor compound […] (0.2 ng/ul) mix; incubate 10 min and measure FRET (Excitation = 320 nm, Emission = 615, 665 nm).
For `Nc1ccc2nonc2c1[N+](=O)[O-]`, the Potency was 50.1 µM (active). In the case of `C=C1C2C[C@@]3([C@@H]1O)[C@@H](C[C@@H]2O)[C@@]12C4[C@@H]3C[C@@H]1[C@@](C)(CC[C@@H]2O)CN4CC`, the “activity change, negative = inhibition” value is reported as -25.6% (inactive). `C[N+]1(C)[C@@H]2CC[C@H]1CC(OC(=O)C(CO)c1ccccc1)C2` (stereo not given in full) was tested, and the “activity change, negative = inhibition” value was -26.6% (inactive). In the case of `CC(=O)C1(c2ccccc2)CCN(C(=O)C2CCC(=O)N(CCc3cccc(F)c3)C2)CC1` (stereo not given), the “activity change, negative = inhibition” value is reported as -19.4% (inactive). In the case of `CN1[C@@H]2CCC[C@H]1CC(=O)C2`, the “activity change, negative = inhibition” value is reported as -23.7% (inactive).
